Test results as given in PubChem BioAssay (NCATS).
Results filed as inconclusive are left out. Active and inactive are the calls of the source. Calls come from the whole dose curve; as a rule, active = well fitted curve in the direction sought with a large enough effect; inconclusive = small, poorly fitted or top-dose-only effect, or another doubt; inactive = no such curve, though single readings can be large; an effect the other way counts as inactive or inconclusive.

System: not listed separately
Experiment: Cellular Toxicity (caspase-3) NIH 3T3 (AID 666);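 note: caspase signal read after 16 h compound exposure; 0% = DMSO basal and 100% = 100 µM tamoxifen stimulation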
Conditions: NIH 3T3 caspase-3 activation, apoptosis/toxicity, 0% DMSO, 100% is 100 µM tamoxifen; series mostly up to 92.2 µM; caspase-3 activation: at the top concentration
In short: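 Mouse NIH 3T3 fibroblasts (1000 cells/well) were treated with compound for 16 hr at 37°C in complete medium; caspase-3/7 activity was read by Caspase-Glo luminescence. Normalized to DMSO and 100 uM tamoxifen; AC50 from Hill fits.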

SMILES | caspase-3 activation
CCOc1ccccc1C(N)=O | -0.58% (inactive)
CCOc1ccc(NC(C)=O)cc1 | -0.23% (inactive)
COc1ccc(C(Cl)=C(c2ccc(OC)cc2)c2ccc(OC)cc2)cc1 | 4.94% (inactive)
O=C(O)c1ccc(S(=O)(=O)N(Cl)Cl)cc1 | 2.05% (inactive)
CCCCC(CC)COC(=O)c1ccc(N(C)C)cc1 (configuration not stated) | -4.38% (inactive)
Oc1c(Cl)cc(Cl)c(Cl)c1Cc1c(O)c(Cl)cc(Cl)c1Cl | -4.8% (inactive)
CCCN(CCC)S(=O)(=O)c1ccc(C(=O)O)cc1 | 2.41% (inactive)
NCCNc1cccc2ccccc12 | -4.53% (inactive)
COc1ccc(C(=O)c2ccccc2)c(O)c1 | -0.304% (inactive)
Oc1ccc(Cl)cc1Cc1cc(Cl)ccc1O | -4.47% (inactive)
C/C=C/c1ccc(O)c(OC)c1 | -4.62% (inactive)
OC[C@H]1O[C@@H]2O[C@H]3[C@H](O)[C@@H](O)[C@@H](O[C@H]4[C@H](O)[C@@H](O)[C@@H](O[C@H]5[C@H](O)[C@@H](O)[C@@H](O[C@H]6[C@H](O)[C@@H](O)[C@@H](O[C@H]7[C@H](O)[C@@H](O)[C@@H](O[C@H]8[C@H](O)[C@@H](O)[C@@H](O[C@H]1[C@H](O)[C@H]2O)O[C@@H]8CO)O[C@@H]7CO)O[C@@H]6CO)O[C@@H]5CO)O[C@@H]4CO)O[C@@H]3CO | -0.563% (inactive)
C=C[C@H]1CN2CC[C@H]1C[C@@H]2[C@@H](O)c1ccnc2ccc(OC)cc12 | -6.25% (inactive)
NC(=O)c1ccccc1O | -1.73% (inactive)

System: not listed separately
Experiment: Cellular Toxicity (caspase-3) Renal Proximal Tubule (AID 667);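 note: cells exposed to compound for 16 hours at 37 °C before detection; 0% = DMSO basal and 100% = 10 µM staurosporine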
Conditions: renal proximal tubule cells, primary cells freshly taken from rat, solvent-only wells 0%, staurosporine 100%; series mostly up to 91.7 µM; caspase-3 activation: at the top concentration
In short: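 Caspase 3/7 activation measured by luminescent aminoluciferin release in primary rat proximal tubule cells after 16 hr compound exposure at 37 °C. AC50 from Hill-fitted concentration-response, scaled between DMSO and 10 uM staurosporine.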

SMILES | caspase-3 activation
CCOc1ccccc1C(N)=O | 4.57% (inactive)
CCOc1ccc(NC(C)=O)cc1 | 4.14% (inactive)
COc1ccc(C(Cl)=C(c2ccc(OC)cc2)c2ccc(OC)cc2)cc1 | 7.65% (inactive)
O=C(O)c1ccc(S(=O)(=O)N(Cl)Cl)cc1 | 7.53% (inactive)
CCCCC(CC)COC(=O)c1ccc(N(C)C)cc1 (configuration not stated) | -0.746% (inactive)
Oc1c(Cl)cc(Cl)c(Cl)c1Cc1c(O)c(Cl)cc(Cl)c1Cl | -2.35% (inactive)
CCCN(CCC)S(=O)(=O)c1ccc(C(=O)O)cc1 | -8.16% (inactive)
NCCNc1cccc2ccccc12 | -1.16% (inactive)
COc1ccc(C(=O)c2ccccc2)c(O)c1 | -5.07% (inactive)
Oc1ccc(Cl)cc1Cc1cc(Cl)ccc1O | 28% (inactive)
C/C=C/c1ccc(O)c(OC)c1 | 5.48% (inactive)
OC[C@H]1O[C@@H]2O[C@H]3[C@H](O)[C@@H](O)[C@@H](O[C@H]4[C@H](O)[C@@H](O)[C@@H](O[C@H]5[C@H](O)[C@@H](O)[C@@H](O[C@H]6[C@H](O)[C@@H](O)[C@@H](O[C@H]7[C@H](O)[C@@H](O)[C@@H](O[C@H]8[C@H](O)[C@@H](O)[C@@H](O[C@H]1[C@H](O)[C@H]2O)O[C@@H]8CO)O[C@@H]7CO)O[C@@H]6CO)O[C@@H]5CO)O[C@@H]4CO)O[C@@H]3CO | -2.69% (inactive)
C=C[C@H]1CN2CC[C@H]1C[C@@H]2[C@@H](O)c1ccnc2ccc(OC)cc12 | 2.55% (inactive)
COc1cc([C@H]2Oc3cc([C@H]4Oc5cc(O)cc(O)c5C(=O)[C@@H]4O)ccc3O[C@@H]2CO)ccc1O | 2.5% (inactive)
NC(=O)c1ccccc1O | -6.97% (inactive)

Target: Guanine nucleotide-binding protein G(i) subunit alpha-1 (Homo sapiens) (UniProt P63096)
Sequence (P63096 whole entry, looked up): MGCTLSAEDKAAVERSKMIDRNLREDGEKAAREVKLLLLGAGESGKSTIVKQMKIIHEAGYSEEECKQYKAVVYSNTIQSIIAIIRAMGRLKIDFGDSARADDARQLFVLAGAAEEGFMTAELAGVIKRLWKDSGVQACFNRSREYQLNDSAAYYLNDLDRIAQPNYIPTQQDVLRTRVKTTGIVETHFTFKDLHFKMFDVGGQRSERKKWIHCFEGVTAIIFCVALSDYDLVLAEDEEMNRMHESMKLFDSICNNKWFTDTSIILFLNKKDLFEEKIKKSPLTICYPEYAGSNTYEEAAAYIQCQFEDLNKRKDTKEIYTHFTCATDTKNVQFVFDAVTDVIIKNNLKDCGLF
Experiment: qHTS Assay for Inhibitors of RGS12 GoLoco Motif Activity (Green Fluorophore) (AID 879);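 note: 0% = labeled peptide with Gαi1 and full inhibition = labeled peptide alone without protein; negative values mean loss of peptide binding seen as reduced polarization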
Conditions: Galphai1/FITC-RGS12 GoLoco peptide, fluorescence polarization; series mostly up to 57.1 µM; activity, negative = inhibition: at the top concentration
Description: Assay Overview: NIH Molecular Libraries Screening Centers Network [MLSCN] NIH Chemical Genomics Center [NCGC] MLSCN Grant: NS053754-01 Assay Provider: Siderovski, David P, University of North Carolina at Chapel Hill G-protein-coupled receptors (GPCRs) are major targets for drug discovery. The regulator of G-protein signaling (RGS)-protein family has important roles in GPCR signal transduction. RGS proteins contain a conserved RGS-box, which is often accompanied by other signaling regulatory elements. RGS proteins accelerate the deactivation of G proteins to reduce GPCR signaling; however, some also have an effector function and transmit signals. Combining GPCR agonists with RGS inhibitors should potentiate responses, and could markedly increase the agonist's regional specificity. The diversity of RGS proteins with highly localized and dynamically regulated distributions in brain makes them attractive targets for pharmacotherapy of central nervous system disorders. […] A complex of Gai1 and fluorescently labeled G-alpha-binding peptide (the "GoLoco motif") derived from RGS12 is incubated with library members. Inhibitors of the binding are detected by a decrease in the fluorescence polarization (FP) of the fluorophore. Protein was supplied by Prof. David Siderovski, University of North Carolina at Chapel Hill.
Assay Protocol: Reagents/Controls: Assay Buffer: 10 mM Tris-HCl, 150 mM NaCl, 0.1 mM GDP (prepared fresh), and 0.05% NP40 at pH 7.5. […] 10 nM FITC labeled peptide/50 nM protein in columns 1, 2, 5 - 48. Titration of unlabeled peptide control ([H][…][NH2], custom synthesized and HPLC-purified by Tufts University Core Facility) from 10 mM, then 1:2 dilution, 16-point in duplicate, pin-transferred to column 2, rows 1 to 32. Column 1 is neutral. FITC-labeled RGS12-GoLoco peptide was custom-synthesized and HPLC-purified by Michael Berne of Tufts University Assay Steps. Four uL of reagents were dispensed to 1536-well Greiner black solid-bottom plates. Compounds and controls (23 nL) were transferred via Kalypsys PinTool. The plates were incubated for 10 min at room temperature, and then read on ViewLux (Perkin-Elmer) High-throughput CCD imager using FITC polarization filter sets for the fluorescein-labeled decapeptide probe.During dispense, reagent bottles were kept submerged into 4 deg C water bath and all liquid lines were covered with aluminum foil to minimize probe and protein degradation. All screening operations were performed on a Kalypsys robotic system (Kalypsys, Inc., San Diego, CA) containing one RX-130 and two RX-90 anthropomorphic robotic arms.

SMILES | activity, negative = inhibition
NS(=O)(=O)Cc1noc2ccccc12 | -6% (inactive)
NC(N)=NCc1cccc(I)c1 | -12.6% (inactive)
CN1CCC[C@@H]1CCO[C@](C)(c1ccccc1)c1ccc(Cl)cc1 | -3.03% (inactive)
